Source: PubChem BioAssay (several laboratories)
Many of the other results were omitted from the sample, so hits are more common in it than they were.
ARNT-TACC3 inh: disruptors of ARNT/TACC3 protein interaction, primary screen, biochemical, AlphaScreen, single concentration; Transforming acidic coiled-coil-containing protein 3 (Homo sapiens), Q9Y6A5; AlphaScreen His-ARNT PAS-B/GST-TACC3 binding, luminescence; TACC3 fragment carries E629A point mutation; inhibition, % at 9.99 µM; hit rate 0.66% among 390,000;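 active means mean inhibition of replicates at least 50% and at least half of replicates each reaching 50%; inconclusive means half or more replicates reach 50% but mean below 50%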
NRP1-CendR mod: modulators of CendR peptide binding to NRP-1, primary screen, biochemical, fluorescence polarization, uHTS | FAM-RPARPAR peptide binding to NRP-1 | hit rate 0.85% among 360,000 | inhibition, % at 25 µM | AID 602438, 2012;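 active means inhibition or corrected inhibition above about 18%, plus a signal ratio from 0.5 to 1.5, limit read from the data, passing the limit was not always enough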
ALR inh: inhibitors of human ALR sulfhydryl oxidase, primary screen, biochemical, H2O2 detection, HRP-luminol luminescence, single point; hit rate 3.8% among 290,000; purified ALR, DTT oxidation; AID 485317, 2010; FAD-linked sulfhydryl oxidase ALR (Homo sapiens), P55789; inhibition, % (test concentration not listed);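 active means mean replicate inhibition above about 79%, with every replicate also reaching it, limit read from the data; inconclusive means only one of the two criteria met; inactive means mean below limit and not every replicate reaching it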
PglD inh: C. jejuni PglD acetyltransferase inhibitors, primary screen, biochemical, DTNB colorimetric, single point. purified PglD enzyme, DTNB colorimetric CoA detection. UDP-N-acetylbacillosamine N-acetyltransferase PglD (Campylobacter jejuni). inhibition, % at 12.5 µM. hit rate 0.098% among 360,000. AID 602405, 2012; in the data active means inhibition above about 16%, passing the limit was not always enough; inconclusive means no clear call, values can overlap the other calls
PDI inh: inhibitors of human PDI, primary screen, biochemical, turbidity, single point, plate reader | PDI insulin aggregation turbidity, A650, 90 min | inhibition, % at 10 µM | Protein disulfide-isomerase (Homo sapiens), P07237 | hit rate 0.052% among 350,000 | AID 588391, 2011;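 active means mean inhibition across replicates of 30% or more, whatever share of single replicates reach that level; inconclusive means mean inhibition below 30% while every single replicate reaches 30%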
Target sequence (P07237 whole entry, looked up): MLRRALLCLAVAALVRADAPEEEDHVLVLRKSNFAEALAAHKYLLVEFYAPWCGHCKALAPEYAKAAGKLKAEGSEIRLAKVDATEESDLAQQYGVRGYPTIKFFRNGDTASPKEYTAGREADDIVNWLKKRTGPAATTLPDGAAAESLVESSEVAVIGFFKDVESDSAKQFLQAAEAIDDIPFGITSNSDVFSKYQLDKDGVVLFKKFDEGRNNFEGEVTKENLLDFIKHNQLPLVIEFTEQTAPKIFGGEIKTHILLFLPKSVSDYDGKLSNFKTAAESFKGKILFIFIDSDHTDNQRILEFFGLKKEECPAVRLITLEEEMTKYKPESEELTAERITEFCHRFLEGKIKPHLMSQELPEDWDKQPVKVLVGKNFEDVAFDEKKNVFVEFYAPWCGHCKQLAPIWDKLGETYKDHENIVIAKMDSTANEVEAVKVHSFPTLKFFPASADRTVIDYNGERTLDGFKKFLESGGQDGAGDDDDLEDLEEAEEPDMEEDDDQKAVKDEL
ERp5 inh: inhibitors of ERp5-driven insulin aggregation, primary screen, biochemical, turbidity, absorbance 650 nm, single point; 90 min; AID 651711, 2012; hit rate 0.05% among 350,000; Protein disulfide-isomerase A6 (Homo sapiens), Q15084; inhibition, % at 9.99 µM;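 active means mean replicate inhibition above about 25%, with every replicate also reaching it, limit read from the data, passing the limit was not always enough; inconclusive means only one of those two criteria met; inactive means neither criterion met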
A number is an active result; - = inactive; ? = inconclusive; . = not tested or not shown.

SMILES	ARNT-TACC3 inh	NRP1-CendR mod	ALR inh	PglD inh	PDI inh	ERp5 inh
COc1ccc(CC(=O)NCc2n[nH]c(=S)n2-c2ccc(F)cc2)cc1	-	-	-	.	-	-
CCCN1[C@@H]2c3ccc(-c4cccnc4)c(=O)n3C[C@@H]2[C@@H](CO)[C@@H]1C(=O)NC1CCCC1	.	.	.	.	.	-
CC(C)CN=CC1=C(O)c2ccccc2C1=O	-	23	-	-	-	-
CC1CN(S(=O)(=O)c2ccc(C(=O)Nc3nnc(-c4ccco4)o3)cc2)CC(C)O1 (stereo unspecified)	-	-	87	.	-	-
Fc1ccc(CSc2ccc(-c3ccco3)nn2)cc1	.	-	98	-	-	-
O=C1CSC(c2ccc(Cl)cc2)N1c1cccnc1 (stereo unspecified)	-	-	98	-	-	-
CC1(C)Cc2c(sc3ncn(N)c(=N)c23)CO1	-	-	-	-	-	.
O=C(Sc1cccc2cccnc12)c1ccccc1Br	75.5	-	.	-	-	-
Cc1cc(O)c(C=Nc2ccc(N3CCOCC3)cc2)c(C)c1Cl	-	-	-	-	-	-
COc1ccccc1/C=N/NC(=O)c1cccc(NC(=O)c2ccccc2Cl)c1	-	-	-	.	-	-
S=c1[nH]nc(C2CCCCC2)n1/N=C/c1ccncc1	.	-	-	.	-	-
CO[C@@H]1CN(C)C(=O)c2ccc(NC(=O)Cc3ccccc3)cc2OC[C@@H](C)N(C(=O)c2ccccc2F)C[C@@H]1C	-	.	.	-	.	-
CCOC(=O)/C(=N\Nc1ncnc2ccccc12)c1ccc(OC)cc1	-	-	-	-	-	-
CCOC(=O)C[C@H]1c2cc(C(F)(F)F)ccc2S(=O)(=O)N1C(C)C	-	34	.	-	-	-
C[C@@H]1CN([C@H](C)CO)C(=O)c2cc(NS(C)(=O)=O)ccc2O[C@@H](C)CCCCO[C@@H]1CN(C)S(=O)(=O)c1cccs1	-	.	.	-	.	-
Cc1cccc(-n2c(-c3ccoc3C)n[nH]c2=S)c1	-	-	91	.	-	-
Cc1c(C(=O)/C=C/N(C)C)nnn1-c1ccc(F)c(Cl)c1	.	38	-	-	-	-
Cc1ccc(Nc2c(-c3ccc(N4CCOCC4)cc3)nc3ncccn23)cc1C	-	-	94	-	-	-
CCc1c(C)nc(Nc2nc(C)c3cc(OC)ccc3n2)[nH]c1=O	-	-	-	-	-	.
Cc1nc2ncnn2c(N2CCN(C(=O)c3cccc(F)c3)CC2)c1C	-	26	-	-	-	.
O=C(Nc1cccnc1)c1cc(-c2ccccc2)on1	-	-	-	-	-	.
Cc1sc2nc(CSc3ccc([N+](=O)[O-])cc3)[nH]c(=O)c2c1C	.	.	99	.	.	.
COc1ccc(/C=N/NC(=O)c2cccc(NC(=O)c3ccccc3Cl)c2)c(OC)c1	.	31.8	-	.	-	-
CC(C)(C)C(=O)CSc1ncnc2sc3c(c12)CCC3	-	-	-	.	-	-
CC(=O)CSc1ncnc2sc3c(c12)CCC3	-	-	94	.	-	-
CC1(C)CC(NC(=O)c2ccc(F)cc2)CC(C)(C)N1	.	-	.	-	-	-
CCCNC(=O)N1CC2(C1)[C@@H](c1ccccc1)[C@@H](CO)N2CC1CCOCC1	.	.	.	.	.	-
